# The supplement of paper PMC10849652
# Targets with a hit are over-represented here; the source holds about 7,900 in all. About 0.6% of all pairs of compound and target were hits. Unmarked numbers belong to inactive results.
# Key:
# Assay in all cases: log2 fold change, soluble protein after heating vs DMSO (PISA); higher = thermal stabilisation; K562 cells, 10 uM, 30 min; active = over 0.2 and 3.5 SD of the protein, either way, in both replicates (recomputed)
# [1] = compound: CC[C@@H]1C(=O)N(C)c2cnc(Nc3ccc(C(=O)NC4CCN(C)CC4)cc3OC)nc2N1C1CCCC1
# In short: (§1)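 Thermal stability values are relative to control samples and come from duplicates. They are expressed as log2 fold changes. For measurement, K562 cells (2×10^6 cells/mL) received 10 μM compound for 30 min, and aliquots were heated for 3 min over 48°C-58°C, pooled, and extracted at 4°C in PBS with 0.5% NP-40. Soluble protein, the supernatant after 21,000xg for 90 min, was quantified by TMTpro 16plex LC-MS/MS with equalised channel sums.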
# volasertib = compound: CC[C@@H]1C(=O)N(C)c2cnc(Nc3ccc(C(=O)N[C@H]4CC[C@H](N5CCN(CC6CC6)CC5)CC4)cc3OC)nc2N1C(C)C [volasertib]
# In short: as §1
# [2] = compound: CC[C@H](C)N1C=C(C2=C(C=C(C=C21)C3=CN=C(C=C3)N4CCNCC4)C(=O)NCC5=C(C=C(NC5=O)C)C)C
# In short: as §1
# epoxomicin = compound: CC[C@H](C)[C@@H](C(=O)N[C@@H]([C@@H](C)O)C(=O)N[C@@H](CC(C)C)C(=O)[C@]1(CO1)C)NC(=O)[C@H]([C@@H](C)CC)N(C)C(=O)C [epoxomicin]
# In short: as §1
# [3] = compound: CCn1c(C(=O)N(C2CC2)C2CC2)cc2c3c(ncn3C)c(Nc3cc(C)n(C)n3)nc21
# In short: as §1
# [4] = compound: CCn1cc(-c2ccnc3[nH]c(-c4cccc(CN(C)C)c4)cc23)c(-c2ccc(NC(=O)N(C)C)cc2)n1
# In short: as §1
# [5] = compound: CN(C)CC(=O)Nc1ccc2[nH]c(=O)c3ccccc3c2c1
# In short: as §1
# rosiglitazone = compound: CN(CCOC1=CC=C(C=C1)C[C@H]2C(=O)NC(=O)S2)C3=CC=CC=N3 (racemic) [rosiglitazone]
# In short: as §1
# [6] = compound: CN1C2=C(C3=C1C(=O)N(N=C3)CC4=CC(=CC=C4)N)SC(=C2)S(=O)C
# In short: as §1
# [7] = compound: CN1CCC(CNc2ccc3ncc(-c4cccc(OC(F)(F)F)c4)n3n2)CC1
# In short: as §1
# saracatinib = compound: CN1CCN(CCOc2cc(OC3CCOCC3)c3c(Nc4c(Cl)ccc5c4OCO5)ncnc3c2)CC1 [saracatinib]
# In short: as §1
# sotrastaurin = compound: CN1CCN(c2nc(C3=C(c4c[nH]c5ccccc45)C(=O)NC3=O)c3ccccc3n2)CC1 [sotrastaurin]
# In short: as §1
# alvocidib = compound: CN1CC[C@H](c2c(O)cc(O)c3c(=O)cc(-c4ccccc4Cl)oc23)[C@H](O)C1 [alvocidib]
# In short: as §1
# Tubastatin A = compound: CN1CCc2c(c3ccccc3n2Cc2ccc(C(=O)NO)cc2)C1 [Tubastatin A]
# In short: as §1
# [8] = compound: CNC(=O)C1=CC=CC=C1NC2=NC(=NC=C2Cl)NC3=C(C=C(C=C3)N4CCOCC4)OC
# In short: as §1
# defactinib = compound: CNC(=O)c1ccc(Nc2ncc(C(F)(F)F)c(NCc3nccnc3N(C)S(C)(=O)=O)n2)cc1 [defactinib]
# In short: as §1
# rucaparib = compound: CNCc1ccc(-c2[nH]c3cc(F)cc4c3c2CCNC4=O)cc1 [rucaparib]
# In short: as §1
# [9] = compound: CNc1nc(-c2ccc3c(N)n[nH]c3c2)cc(N2C[C@@H](C(=O)NC3CCCCC3)CC[C@H]2C)n1
# In short: as §1
# encorafenib = compound: COC(=O)N[C@@H](C)CNc1nccc(-c2cn(C(C)C)nc2-c2cc(Cl)cc(NS(C)(=O)=O)c2F)n1 [encorafenib]
# In short: as §1
# [10] = compound: COC(=O)[C@H](CCSC)NC(=O)C1=C(C=C(C=C1)NC[C@H](CS)N)C2=CC=CC=C2
# In short: as §1
# Chain of UniProt P11216 (P11216 whole entry, looked up): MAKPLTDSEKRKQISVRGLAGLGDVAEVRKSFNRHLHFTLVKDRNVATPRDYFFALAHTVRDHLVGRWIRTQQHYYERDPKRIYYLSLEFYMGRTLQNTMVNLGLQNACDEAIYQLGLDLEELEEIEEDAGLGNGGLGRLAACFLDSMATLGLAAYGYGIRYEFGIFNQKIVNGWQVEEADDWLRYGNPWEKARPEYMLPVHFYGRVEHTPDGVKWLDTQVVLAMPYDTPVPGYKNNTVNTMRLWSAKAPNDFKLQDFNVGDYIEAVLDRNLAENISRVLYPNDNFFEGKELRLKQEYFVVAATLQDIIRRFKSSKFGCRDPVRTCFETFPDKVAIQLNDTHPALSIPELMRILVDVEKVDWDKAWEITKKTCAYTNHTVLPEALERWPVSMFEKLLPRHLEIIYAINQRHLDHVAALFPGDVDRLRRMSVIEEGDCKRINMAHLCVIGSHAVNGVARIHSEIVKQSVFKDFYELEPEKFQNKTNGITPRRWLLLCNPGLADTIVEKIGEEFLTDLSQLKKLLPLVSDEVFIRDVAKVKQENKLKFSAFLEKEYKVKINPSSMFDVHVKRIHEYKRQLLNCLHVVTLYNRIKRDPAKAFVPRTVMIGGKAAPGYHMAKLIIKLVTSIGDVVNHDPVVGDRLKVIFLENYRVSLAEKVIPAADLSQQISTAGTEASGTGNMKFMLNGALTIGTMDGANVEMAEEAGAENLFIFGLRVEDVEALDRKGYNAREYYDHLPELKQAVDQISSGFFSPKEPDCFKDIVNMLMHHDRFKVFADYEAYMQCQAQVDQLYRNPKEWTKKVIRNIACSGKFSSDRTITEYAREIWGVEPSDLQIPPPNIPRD
# Chain of UniProt Q5JRX3 (Q5JRX3 whole entry, looked up): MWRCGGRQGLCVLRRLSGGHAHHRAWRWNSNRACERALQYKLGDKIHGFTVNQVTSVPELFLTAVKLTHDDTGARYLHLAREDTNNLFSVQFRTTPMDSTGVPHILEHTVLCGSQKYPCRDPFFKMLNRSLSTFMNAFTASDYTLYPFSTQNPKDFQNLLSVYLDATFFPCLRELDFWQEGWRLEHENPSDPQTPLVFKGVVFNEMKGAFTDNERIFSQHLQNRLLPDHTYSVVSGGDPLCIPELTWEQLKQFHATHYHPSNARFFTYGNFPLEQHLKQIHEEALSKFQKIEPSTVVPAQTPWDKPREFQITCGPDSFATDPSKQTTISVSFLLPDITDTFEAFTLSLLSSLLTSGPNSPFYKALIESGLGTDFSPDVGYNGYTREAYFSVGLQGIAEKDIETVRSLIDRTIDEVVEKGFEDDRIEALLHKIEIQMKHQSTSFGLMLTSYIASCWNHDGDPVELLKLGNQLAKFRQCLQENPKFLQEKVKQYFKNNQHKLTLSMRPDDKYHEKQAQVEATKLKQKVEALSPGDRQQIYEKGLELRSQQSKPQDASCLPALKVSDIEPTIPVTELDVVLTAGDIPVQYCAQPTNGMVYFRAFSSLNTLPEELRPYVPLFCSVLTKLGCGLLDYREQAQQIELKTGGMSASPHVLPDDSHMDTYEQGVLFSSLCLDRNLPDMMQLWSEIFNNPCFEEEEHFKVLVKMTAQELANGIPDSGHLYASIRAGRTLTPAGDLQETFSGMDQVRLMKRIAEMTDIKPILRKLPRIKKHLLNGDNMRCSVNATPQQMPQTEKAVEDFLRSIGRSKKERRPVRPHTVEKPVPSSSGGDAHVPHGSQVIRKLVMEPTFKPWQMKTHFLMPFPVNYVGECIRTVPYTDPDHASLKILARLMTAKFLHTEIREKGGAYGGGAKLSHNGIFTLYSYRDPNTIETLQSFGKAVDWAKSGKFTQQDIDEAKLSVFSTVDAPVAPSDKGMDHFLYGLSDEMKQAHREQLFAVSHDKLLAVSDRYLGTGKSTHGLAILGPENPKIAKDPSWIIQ
# Chain of UniProt Q13131 (Q13131 whole entry, looked up): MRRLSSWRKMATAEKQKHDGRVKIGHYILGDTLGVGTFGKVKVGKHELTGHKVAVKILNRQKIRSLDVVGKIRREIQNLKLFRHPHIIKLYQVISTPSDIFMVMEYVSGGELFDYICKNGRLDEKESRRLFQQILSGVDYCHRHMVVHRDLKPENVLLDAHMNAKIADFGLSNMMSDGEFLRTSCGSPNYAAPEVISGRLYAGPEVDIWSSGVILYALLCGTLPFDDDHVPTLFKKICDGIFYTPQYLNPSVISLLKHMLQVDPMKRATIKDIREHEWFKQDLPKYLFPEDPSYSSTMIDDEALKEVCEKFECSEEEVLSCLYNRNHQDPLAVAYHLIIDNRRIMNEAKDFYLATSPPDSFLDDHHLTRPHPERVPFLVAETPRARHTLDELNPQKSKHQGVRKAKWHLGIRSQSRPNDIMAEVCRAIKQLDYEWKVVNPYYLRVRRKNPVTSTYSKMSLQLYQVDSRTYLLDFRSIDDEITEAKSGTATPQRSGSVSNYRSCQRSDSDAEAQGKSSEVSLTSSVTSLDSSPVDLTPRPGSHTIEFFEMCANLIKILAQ
# Chain of UniProt P49642 (P49642 whole entry, looked up): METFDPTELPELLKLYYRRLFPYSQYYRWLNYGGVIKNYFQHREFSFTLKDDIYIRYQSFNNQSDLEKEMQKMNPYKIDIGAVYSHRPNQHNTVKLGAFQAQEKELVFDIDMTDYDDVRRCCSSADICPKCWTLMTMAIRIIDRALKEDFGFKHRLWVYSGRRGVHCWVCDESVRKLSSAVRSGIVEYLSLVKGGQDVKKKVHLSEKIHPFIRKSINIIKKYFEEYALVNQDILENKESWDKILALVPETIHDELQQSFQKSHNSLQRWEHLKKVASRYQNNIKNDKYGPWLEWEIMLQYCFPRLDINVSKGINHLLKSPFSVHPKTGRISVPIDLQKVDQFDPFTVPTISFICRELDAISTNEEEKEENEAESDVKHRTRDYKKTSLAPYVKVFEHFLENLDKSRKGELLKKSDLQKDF
# Chain of UniProt Q16401 (Q16401 whole entry, looked up): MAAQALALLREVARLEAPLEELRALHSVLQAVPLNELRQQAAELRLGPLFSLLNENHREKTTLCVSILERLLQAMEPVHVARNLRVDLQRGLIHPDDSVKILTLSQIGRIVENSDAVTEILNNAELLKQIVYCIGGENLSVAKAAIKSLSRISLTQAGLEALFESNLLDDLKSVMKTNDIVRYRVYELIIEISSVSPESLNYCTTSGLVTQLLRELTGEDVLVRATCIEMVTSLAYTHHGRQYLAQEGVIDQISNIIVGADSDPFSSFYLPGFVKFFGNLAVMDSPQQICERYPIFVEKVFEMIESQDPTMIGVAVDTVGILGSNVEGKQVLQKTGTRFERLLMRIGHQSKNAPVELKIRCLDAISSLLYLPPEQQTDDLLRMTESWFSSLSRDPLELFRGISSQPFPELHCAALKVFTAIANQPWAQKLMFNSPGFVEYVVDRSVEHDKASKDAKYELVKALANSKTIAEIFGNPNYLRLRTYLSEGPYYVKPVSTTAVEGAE
# Chain of UniProt P15735 (P15735 whole entry, looked up): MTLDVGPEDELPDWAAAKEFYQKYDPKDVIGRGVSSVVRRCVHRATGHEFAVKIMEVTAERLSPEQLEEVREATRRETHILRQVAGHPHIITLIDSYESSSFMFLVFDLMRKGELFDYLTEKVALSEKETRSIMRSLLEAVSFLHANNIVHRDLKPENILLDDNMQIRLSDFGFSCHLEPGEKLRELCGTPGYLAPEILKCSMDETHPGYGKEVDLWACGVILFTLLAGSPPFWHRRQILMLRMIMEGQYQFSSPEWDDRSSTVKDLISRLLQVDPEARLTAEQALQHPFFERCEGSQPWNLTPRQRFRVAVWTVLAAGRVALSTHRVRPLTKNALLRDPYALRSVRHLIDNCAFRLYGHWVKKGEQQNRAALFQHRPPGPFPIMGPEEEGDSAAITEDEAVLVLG
# Chain of UniProt P35227 (P35227 whole entry, looked up): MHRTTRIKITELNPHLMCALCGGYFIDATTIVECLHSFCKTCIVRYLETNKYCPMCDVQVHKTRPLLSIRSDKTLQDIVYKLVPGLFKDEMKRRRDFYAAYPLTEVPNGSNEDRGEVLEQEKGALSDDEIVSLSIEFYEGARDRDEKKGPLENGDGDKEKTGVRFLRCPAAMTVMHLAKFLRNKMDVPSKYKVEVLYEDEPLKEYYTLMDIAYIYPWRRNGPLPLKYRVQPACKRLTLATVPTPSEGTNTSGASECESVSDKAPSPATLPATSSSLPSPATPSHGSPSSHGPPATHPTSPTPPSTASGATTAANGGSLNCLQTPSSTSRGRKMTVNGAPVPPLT
# Chain of UniProt Q15185 (Q15185 whole entry, looked up): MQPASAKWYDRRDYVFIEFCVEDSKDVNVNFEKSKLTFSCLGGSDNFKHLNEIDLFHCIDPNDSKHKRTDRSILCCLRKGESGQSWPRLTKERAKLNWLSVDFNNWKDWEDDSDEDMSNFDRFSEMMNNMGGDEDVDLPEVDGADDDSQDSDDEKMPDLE
Target,log2 fold change [1],log2 fold change (volasertib),log2 fold change [2],log2 fold change (epoxomicin),log2 fold change [3],log2 fold change [4],log2 fold change [5],log2 fold change (rosiglitazone),log2 fold change [6],log2 fold change [7],log2 fold change (saracatinib),log2 fold change (sotrastaurin),log2 fold change (alvocidib),log2 fold change (Tubastatin A),log2 fold change [8],log2 fold change (defactinib),log2 fold change (rucaparib),log2 fold change [9],log2 fold change (encorafenib),log2 fold change [10]
PSMD2 (UniProt Q13200),0.049,0.089,-0.009,-0.365 (active),0.011,0.07,-0.04,-0.024,0.021,0.055,-0.047,-0.029,0.048,-0.014,-0.033,0.061,0.035,0.01,0.051,0.012
PITRM1 isoform 2 (UniProt Q5JRX3),0.048,0.489 (active),0.166,-0.029,0.074,-0.084,0.023,0.03,-0.124,-0.189,-0.016,-0.045,-0.022,0.009,-0.027,-0.034,-0.051,0.09,-0.032,-0.005
PFDN1 (UniProt O60925),0.044,-0.009,-0.004,0.183,0.02,-0.019,0,0.003,-0.119,0.113,-0.074,-0.014,-0.035,0.022,-0.001,-0.066,-0.095,0.093,0.008,-0.078
PTDSS1 (UniProt P48651),0.004,0.009,-0.069,-0.035,-0.019,0.124,0,0.031,0.177,-0.081,-0.011,0.006,0.129,0.048,-0.065,0.13,0.292,0.07,0.224,0.01
PYGB (UniProt P11216),-0.199,-0.572 (active),0.036,-0.045,-0.203,0.023,0.012,-0.004,0.021,-0.071,0.012,-0.142,0.153,-0.003,-0.391 (active),-0.091,-0.004,-0.042,0.024,-0.009
PTGES3 (UniProt Q15185),-0.21,-0.504 (active),0.096,0.041,0,-0.11,0.049,0.048,-0.045,-0.134,-0.023,-0.057,-0.215,0.023,0.088,-0.205,-0.059,0.034,0.032,-0.068
PSMD5 (UniProt Q16401),-0.112,-0.225 (active),0.013,0.027,0,-0.026,-0.011,0.012,-0.043,-0.038,0.019,-0.014,-0.047,-0.037,0.016,-0.049,-0.045,-0.028,0.008,0.031
PUM1 isoform 3 (UniProt Q14671),-0.075,-0.302 (active),0.036,0.023,-0.007,-0.018,0.015,0.033,0.044,-0.123,-0.01,-0.023,-0.059,0.004,-0.019,-0.078,0.082,-0.039,-0.01,0.001
PRKAA1 isoform 2 (UniProt Q13131),-0.035,-0.154,0.04,0.017,-0.026,-0.052,-0.007,0.016,0.001,-0.254 (active),0.027,0.033,-0.032,-0.015,-0.19,-0.048,-0.006,-0.047,0.02,-0.004
PIP4K2B (UniProt P78356),0.573 (active),0.776 (active),-0.089,0.015,-0.036,-0.054,0.029,0.005,0.172,0.231,-0.021,-0.088,0.204,0.022,0.179,0.176,-0.035,-0.083,0.049,-0.108
PTP4A1 (UniProt Q93096),0.025,0.019,0.036,0.065,0.029,-0.055,-0.044,-0.011,-0.043,0.022,-0.058,0.061,-0.34 (active),0.036,0.02,-0.447 (active),-0.038,0.04,-0.027,0.029
PRKCA (UniProt P17252),0.073,-0.179,0.025,-0.018,-0.029,0,0.017,0.032,-0.15,-0.29,-0.174,-0.502 (active),-0.017,0.018,0.026,-0.006,0.039,0.308,-0.038,0.005
PRIM1 (UniProt P49642),-0.097,-0.249,0.093,0.088,-0.072,-0.018,0.117,0.048,0.052,-0.12,-0.109,-0.111,-0.007,0.042,0.116,-0.107,0.084,0.051,0.153,-0.082
PPP2R5C isoform 5 (UniProt Q13362),-0.12,-0.429 (active),0.019,0.06,-0.086,-0.009,-0.023,0.021,-0.027,-0.203,0.007,-0.018,-0.045,0.014,-0.02,-0.044,-0.019,0.023,0.126,-0.042
PHKG2 (UniProt P15735),-0.155,-0.195,0.054,-0.004,0.01,0.043,-0.002,0.018,-0.027,-0.156,0.002,-0.071,-0.069,0.029,0.167,0.026,-0.032,0.1,0.181,-0.025
PCGF2 (UniProt P35227),-0.131,-0.089,0.012,-0.005,-0.054,-0.02,-0.03,0.028,-0.071,-0.282 (active),-0.029,0.04,-0.074,0.039,-0.057,-0.129,0.024,0.122,0.071,0.027
